Data published in PubChem BioAssay AID504848 (National Center for Advancing Translational Sciences (NCATS), 2011).
Screen size: about 2,300 compounds; about 1,400 (61%) were called active. Another 29% or so got no clear call; they are omitted. The call rests on the fitted dose curve; in most records, active means well fitted inhibition curve with a large enough effect; inconclusive means small, poorly fitted or top-dose-only effect, or effect the other way; inactive means no such curve, though single readings can be large or run the other way. So high a share suggests a set chosen from earlier hits. The list shows a part of the results.

Test: Confirmation screen for delayed death inhibitors of the malarial parasite plastid, 96 hour incubation; further: nearly all actives have a fitted effect of over 60% in size
Conditions: P. falciparum luciferase growth in erythrocytes; series mostly up to 28.7 µM
Outline: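 Two-generation (96 h, 37 C) exposure of P. falciparum carrying an integrated firefly luciferase reporter in erythrocytes, 0.1% parasitemia and 2% hematocrit final, Albumax-supplemented RPMI. Luminescence decrease measures growth inhibition.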
Potency means the concentration at half of the fitted maximal effect.

| Structure (SMILES) | Potency |
| --- | --- |
| COCCCNC(=O)c1cc2cc3cc(OC)ccc3nc2o1 | 2.24 µM (active) |
| Cc1cc2nc3c(=O)[nH]c(=S)[nH]c3nc2cc1NC(=O)C(F)(F)F | 14.1 µM (active) |
| CCc1ccc(/C=C/c2c[nH]c3ccccc23)[n+](CC)c1 | 0.0501 µM (active) |
| CC(NC(=O)c1cc2sccc2n1C)c1ccc2c(c1)OCCO2 (configuration not stated) | inactive |
| Cc1ccc(C)c(-n2nnnc2Sc2nnnn2-c2ccccc2)c1 | 10 µM (active) |
| CCOC(=O)c1c(C)[nH]c(C(=O)Nc2cc(OCC)c(N3CCOCC3)cc2OCC)c1C | 2.51 µM (active) |
| CCCCCCCNC(=O)C1(CC2CC(c3ccc(Cl)cc3)=NO2)CCN(C(=O)Cc2ccc(F)cc2)CC1 (configuration not stated) | 7.94 µM (active) |
| CCCC(=O)N1CCN(c2ccc(NC(=O)c3ccc([N+](=O)[O-])o3)cc2Cl)CC1 | 8.91 µM (active) |
| COc1ccc(Cl)cc1NC(=O)C(=O)NCc1ccncc1 | inactive |
| Cn1cc([N+](=O)[O-])c(C(=O)Nc2ccn(C34CC5CC(CC(C5)C3)C4)n2)n1 | inactive |
| Cc1cc(Br)ccc1NC(=O)CNC(=O)Cn1ncc(Cl)c(Cl)c1=O | 11.2 µM (active) |
| COc1ccc(CN2C(=O)c3ccccc3C2C(=O)NC2CCC(C)CC2)c(OC)c1 (configuration not stated) | 7.08 µM (active) |
| O=C(/C=C/c1ccccc1)c1ccc(NC2=NCCCS2)cc1 | 14.1 µM (active) |
| CCN(CC)c1ccc(NC(=S)NC(=O)C2CCC2)cc1 | 11.2 µM (active) |
| O=C(Nc1ccc(F)cc1F)c1ccc2c(c1)[nH]c(=O)n2Cc1ccc(F)cc1 | 14.1 µM (active) |
| CCN(CC)CCn1c(SCC(=O)NCc2ccccc2)nc2c(sc3ccccc32)c1=O | 5.01 µM (active) |
| CCOC(=O)c1cc2c(nc1NC(=S)Nc1ccccc1)CC(C)(C)OC2 | 12.6 µM (active) |
| COc1ccc(NC2CCCN(C(=O)CCc3ccncc3)C2)cc1OC (configuration not stated) | inactive |
| Cc1ccc(/C=C/C(=O)NC(C)c2ccccc2)cc1 (configuration not stated) | 11.2 µM (active) |
| CCCCn1c(=O)[nH]c(=O)c2c1nc(Cn1ncc(Cl)c(Cl)c1=O)n2CCC | 10 µM (active) |
| CC1Cc2ccccc2N1CC(=O)Nc1ccc2c(c1)OCCCO2 (configuration not stated) | 15.8 µM (active) |
| CC(C)(C)c1ccc(C(=O)Nc2sc3c(c2C(=O)O)CCC3)cc1 | 10 µM (active) |
| O=C(C[C@H]1C(=O)N(Cc2ccccc2)C[C@@H]1Cc1ccccc1)Nc1ccccc1 | 11.2 µM (active) |

| Structure (SMILES) | Potency |
| --- | --- |
| COc1ccc(C(=O)NC2CC2)cc1OC1CCN(Cc2ccccc2)CC1 | 14.1 µM (active) |
| Cc1cc(C)cc(NC(=O)c2ccc(CN3CCc4ccccc4C3)cc2)c1 | 11.2 µM (active) |
| Cc1nc(SC(C)C(=O)NCC2CCCO2)c2cc(-c3ccccc3)sc2n1 (configuration not stated) | 11.2 µM (active) |
| CC(C)NC(=S)N/N=C/c1sc(N2CCCCC2)nc1-c1cccs1 | 5.01 µM (active) |
| COc1cccc2sc(Nc3nnc(-c4ccc(F)cc4)o3)nc12 | 7.08 µM (active) |
| Cc1ccc(-n2nnnc2Sc2nc([N+](=O)[O-])nn2C)cc1C | 3.16 µM (active) |
| NC(=O)C1CCN(c2nc(C3CC3)nc3c2nnn3Cc2ccccc2Cl)CC1 | 3.16 µM (active) |
| CCOC(=O)CSc1nnc(CNc2nc(-c3ccccc3)cs2)n1C | 10 µM (active) |
| COc1ccccc1CCNC(=O)CCn1nc(C)c2c(C)n(-c3ccccc3)nc2c1=O | 7.94 µM (active) |
| CCOc1ccccc1NC(=O)COc1coc(CN2CCc3ccccc3C2)cc1=O | 11.2 µM (active) |
| O=C(/C=C/c1ccccc1Cl)c1ccc(O)cc1 | 10 µM (active) |
| O=S(=O)(c1ccc(F)cc1)N1CCc2ccccc2C1 | 12.6 µM (active) |
| C=C1C(=O)[C@@]23[C@H](O)C[C@@H]4C(C)(C)CC[C@H](O)[C@]4(C)[C@@H]2C[C@H](O)[C@@H]1[C@H]3O | 14.1 µM (active) |
| CCc1ccc(OCCNC(=O)c2ccccc2SCc2ccccc2)cc1 | 12.6 µM (active) |
| COc1ccc(N2CCN(C3CCCN(Cc4ccc(F)cc4)C3)CC2)cc1 (configuration not stated) | 14.1 µM (active) |
| Cn1c(=O)n(Cc2ccccc2)c(=O)c2c1nc1n2CCN1Cc1ccco1 | 7.94 µM (active) |
| CCCN1C2=C(C(=O)CCC2)C(c2ccc(O)c(Br)c2)C2=C1CCCC2=O | 12.6 µM (active) |
| CCN(CCN1CCCC1)C(=O)c1cc(COc2ccccc2SC)on1 | 12.6 µM (active) |
| COc1ccc(CCn2c(C(C)C)nc3c(c(=O)c4ccccc4n3C)c2=O)cc1 | 3.16 µM (active) |
| COc1ccc(-c2cc(C(=O)Nc3cc(C)n(Cc4ccc(Cl)cc4)n3)no2)cc1OC | 0.316 µM (active) |
| CCCN1CCc2c(sc3nc(SCC)n(-c4ccccc4)c(=O)c23)C1 | 0.631 µM (active) |
| Cn1c(SCC(=O)N2CCCCCC2)nc2c(c1=O)SCC2 | 8.91 µM (active) |
| N#Cc1ccc(Oc2ccc(-c3nc4ccccc4nc3-c3ccccc3)cc2)cc1C#N | 0.708 µM (active) |

| Structure (SMILES) | Potency |
| --- | --- |
| CCCCC1(c2ccc(F)cc2)NC(=O)N(CC(=O)N2CCN(C(=O)c3ccco3)CC2)C1=O (configuration not stated) | 12.6 µM (active) |
| O=C1c2ccccc2-n2c1nc1ccccc1c2=O | 0.501 µM (active) |
| COc1ccc(CN(CCC(c2ccccc2)c2ccco2)C(=O)c2ccco2)cc1 (configuration not stated) | 8.91 µM (active) |
| O=C(CSc1c2c(nc3ccc(Cl)cc13)CCCC2)NCCCN1CCOCC1 | 10 µM (active) |
| O=S1(=O)C=C(Sc2nc3cc(Cl)ccc3o2)c2ccccc21 | 4.47 µM (active) |
| CSc1nnc2c3ccccc3n(CCc3ccccc3)c2n1 | 15.8 µM (active) |
| CCOC(=O)Nc1ccc2c(CNC(C)c3ccccc3OC)cc(=O)oc2c1 (configuration not stated) | 12.6 µM (active) |
| CCc1nc(SCC(=O)Nc2ccccc2OC)c2c(C)c(C)sc2n1 | 12.6 µM (active) |
| CCn1nc(C)c(NC(=O)CC23CC4CC(CC(C4)C2)C3)c1C | inactive |
| Cc1ccc(CN(Cc2ccccn2)C(=O)Nc2ccc(C)c(C)c2)cc1 | 15.8 µM (active) |
| O=c1c(Cl)cc(Cl)nn1-c1ccccc1 | 12.6 µM (active) |
| CSc1ccccc1OCc1cc(C(=O)NCCCn2nc(C)cc2C)no1 | 12.6 µM (active) |
| CCOc1ccccc1CNC(=O)c1cc2oc3ccccc3c2n1C | 12.6 µM (active) |
| O=C(O)CCCN1C(=O)/C(=C\C(Cl)=C\c2ccccc2)SC1=S | 5.01 µM (active) |
| COc1ccc(C(=O)/C=C/c2cccnc2)c(OC)c1 | 3.55 µM (active) |
| CCCc1nnc(NC(=O)CCC(=O)N2CCN(Cc3ccc(Cl)cc3)CC2)s1 | 11.2 µM (active) |
| O=C(c1ccccc1)c1nn(-c2ccc(Cl)cc2)c(=O)cc1C(F)(F)F | 12.6 µM (active) |
| OC1(c2cccs2)CN(c2ccc(Cl)cc2)C2=[N+]1CCCC2 (configuration not stated) | 6.31 µM (active) |
| Cc1cc(NC(=O)CN2C(=O)NC(c3ccccc3)(c3ccc(C)c(C)c3)C2=O)no1 (configuration not stated) | 11.2 µM (active) |
| COc1ccc2c(c1)c(CC(=O)Nc1nnc(C3CC3)s1)c(C)n2C(=O)c1ccc(Cl)cc1 | 10 µM (active) |
| C/C(=C\C(=O)c1ccncc1)Nc1ccccc1O | 15.8 µM (active) |
| NC(=O)CC(NC(=O)Cc1ccc(Br)cc1)c1ccc(NC2CC3CCC2C3)c([N+](=O)[O-])c1 (configuration not stated) | 12.6 µM (active) |
| CCCCN(CCCNC(=O)C1CCN(C(=O)c2cc3sccc3n2C)CC1)Cc1ccccc1 | 0.562 µM (active) |

| Structure (SMILES) | Potency |
| --- | --- |
| Cc1cc(C)cc(CC(Cc2nc3ccccc3[nH]2)c2nc3ccccc3[nH]2)c1 (configuration not stated) | 1.12 µM (active) |
| COc1cc(NC(=O)C2CCN(S(=O)(=O)c3ccc(N4CCCC4=O)cc3)CC2)cc(OC)c1 | 5.01 µM (active) |
| O=C(CCl)Nc1cccc(S(=O)(=O)NC2=NCCC2)c1 | 0.794 µM (active) |
| Cc1ccc(C(=O)NNc2c3ccccc3nc3ccccc23)cc1 | 10 µM (active) |
| CCOc1ccc(S(=O)(=O)N2CCN(C(=O)CCOc3ccccc3C)CC2)cc1 | 11.2 µM (active) |
| O=C(Nc1ccc2[nH]ncc2c1)c1ccc(F)cc1 | inactive |
| CC(=O)Oc1ccc(-c2csc(Nc3cccnc3)n2)cc1 | inactive |
| Cc1ccc(-c2nnc(SCC(=O)N/N=C/c3cccs3)n2-c2ccc(C)cc2)cc1 | 10 µM (active) |
| COc1ccc(-c2cc(CNC(=O)CCl)on2)cc1 | 1.41 µM (active) |
| N#C/C(=C\c1ccccn1)c1ccccn1 | 11.2 µM (active) |
| C[N+]1(CCCCSc2ccc(O)cc2)CCCCC1 | 4.47 µM (active) |
| CC1=NCCN1CCNC(=O)Nc1ccc(F)cc1 | inactive |
| O=C(CCl)Nc1cccc2ncccc12 | 3.55 µM (active) |
| COc1ccc(N(C)S(=O)(=O)c2cccc(C(=O)NCc3ccc(C)cc3)c2)cc1 | 14.1 µM (active) |
| COc1ccc(NC(=O)CCCn2cc([N+](=O)[O-])cn2)cc1 | inactive |
| COc1cc2c(cc1NC(=O)c1ccc(C(C)(C)C)cc1)CCCC2 | 12.6 µM (active) |
| CCCCc1nc2cc(C(=O)N3CCN(c4nc(C)cnc4C)CC3)ccc2o1 | 10 µM (active) |
| O=C(COC(=O)c1ccc(O)cc1O)Nc1ccc2ccccc2c1 | inactive |
| CC(=O)Nc1cccc(Oc2ncnc3scc(-c4ccc(C(C)C)cc4)c23)c1 | 6.31 µM (active) |
| COc1ccc(S(=O)(=O)N2CCC(C(=O)Nc3ccccc3N3CCCCC3)CC2)cc1OC | 7.94 µM (active) |
| COc1ccc2[nH]c3c(NCCC4=CCCCC4)ncnc3c2c1 | 5.62 µM (active) |
| CCOC(=O)C1=C(C)NC(C)=C(C(=O)OCC)C1c1cc(N)ccc1OC(F)F | 5.62 µM (active) |
| COc1cccc(-c2sc3ccc(OC)cc3c2-c2cc(F)cc(OC)c2)c1 | 10 µM (active) |
